Data reported in the supplement of paper PMC8728848.
The entries come from a sample that favours the strongest signals as a whole.

Columns and labels:
Assay in all cases: glycan array binding signal (z-score within array); higher = stronger binding
Conditions in all cases: glycan notation: IUPAC condensed, linker removed
[1] = target: Fuc(a1-2)Gal(b1-4)Fuc(a1-3)]GlcNAc(b1-2)Man(a1-3)[Fuc(a1-2)Gal(b1-4)[Fuc(a1-3)]GlcNAc(b1-2)Man(a1-6)]Man(b1-4)GlcNAc(b1-4)GlcNAc
Outline: (§1)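 The binding signal is a Z-score computed within each array. Data were drawn from 3228 arrays in the Consortium for Functional Glycomics database, restricted to those with a known protein sequence. Scores were averaged over arrays of the same protein sequence at different concentrations or buffers, and over linkers, and negative values can be taken as non-binding.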

[2] = target: Fuc(a1-2)Gal(b1-4)GlcNAc(b1-3)[Fuc(a1-3)[Gal(b1-4)]GlcNAc(b1-6)]Gal(b1-4)Glc
Outline: as §1

[3] = target: Fuc(a1-2)Gal(b1-4)[Fuc(a1-3)]GlcNAc(b1-3)Gal(b1-4)[Fuc(a1-3)]GlcNAc
Outline: as §1

[4] = target: Fuc(a1-2)[Gal(a1-3)]Gal(b1-3)GlcNAc(b1-6)GalNAc
Outline: as §1

[5] = target: Fuc(a1-2)[Gal(a1-3)]Gal(b1-4)GlcNAc(b1-2)Man(a1-3)[Fuc(a1-2)[Gal(a1-3)]Gal(b1-4)GlcNAc(b1-2)Man(a1-6)]Man(b1-4)GlcNAc(b1-4)[Fuc(a1-6)]GlcNAc
Outline: as §1

[6] = target: Fuc(a1-2)[Gal(a1-3)]Gal(b1-4)GlcNAc(b1-3)GalNAc
Outline: as §1

[7] = target: Fuc(a1-2)[Gal(a1-3)]Gal(b1-4)[Fuc(a1-3)]GlcNAc(b1-3)GalNAc
Outline: as §1

[8] = target: Fuc(a1-3)[Gal(b1-4)]GlcNAc
Outline: as §1

[9] = target: Gal(a1-3)Gal(b1-3)GlcNAc(b1-6)GalNAc
Outline: as §1

[10] = target: Gal(a1-3)[Gal(a1-4)]Gal(b1-4)GlcNAc
Outline: as §1

Gal(a1-4)GlcNAc = target: Gal(a1-4)GlcNAc
Outline: as §1

Gal(a1-6)Glc = target: Gal(a1-6)Glc
Outline: as §1

[11] = target: Gal(b1-3)[Fuc(a1-4)]GlcNAc(b1-3)Gal(b1-3)[Fuc(a1-4)]GlcNAc
Outline: as §1

[12] = target: Gal(b1-4)GlcNAc(b1-2)Man(a1-3)[Gal(b1-4)GlcNAc(b1-2)Man(a1-6)][GlcNAc(b1-4)]Man(b1-4)GlcNAc(b1-4)[Fuc(a1-6)]GlcNAc
Outline: as §1

[13] = target: Gal(b1-4)GlcNAc(b1-2)Man(a1-6)Man(b1-4)GlcNAc(b1-4)GlcNAc
Outline: as §1

[14] = target: Gal(b1-4)GlcNAc(b1-3)Gal(b1-3)GlcNAc
Outline: as §1

[15] = target: Gal(b1-4)GlcNAc(b1-6)Gal(b1-4)GlcNAc
Outline: as §1

[16] = target: Gal3S(b1-4)[Fuc(a1-3)]Glc6S
Outline: as §1

Gal3S6S(b1-4)GlcNAc6S = target: Gal3S6S(b1-4)GlcNAc6S
Outline: as §1

Gal6S(b1-4)GlcNAc6S = target: Gal6S(b1-4)GlcNAc6S
Outline: as §1

[17] = target: GalNAc(a1-3)GalNAc(b1-3)Gal(a1-4)Gal(b1-4)GlcNAc
Outline: as §1

GalNAc(b1-6)GalNAc = target: GalNAc(b1-6)GalNAc
Outline: as §1

GalNAc4S6S(b1-4)GlcNAc = target: GalNAc4S6S(b1-4)GlcNAc
Outline: as §1

[18] = target: GlcNAc(b1-2)Man(a1-3)[GlcNAc(b1-2)Man(a1-6)]Man(b1-4)GlcNAc(b1-4)[Fuc(a1-6)]GlcNAc
Outline: as §1

[19] = target: GlcNAc(b1-3)Gal(b1-4)GlcNAc(b1-3)Gal(b1-4)GlcNAc(b1-2)[GlcNAc(b1-3)Gal(b1-4)GlcNAc(b1-3)Gal(b1-4)GlcNAc(b1-6)]Man(a1-6)[GlcNAc(b1-3)Gal(b1-4)GlcNAc(b1-3)Gal(b1-4)GlcNAc(b1-2)Man(a1-3)]Man(b1-4)GlcNAc(b1-4)[Fuc(a1-6)]GlcNAc
Outline: as §1

[20] = target: GlcNAc(b1-3)Gal(b1-4)GlcNAc(b1-3)[GlcNAc(b1-3)Gal(b1-4)GlcNAc(b1-3)]GalNAc
Outline: as §1

[21] = target: GlcNAc(b1-4)[GlcNAc(b1-6)]GalNAc
Outline: as §1

[22] = target: Man(a1-2)Man(a1-3)[Man(a1-6)]Man(a1-6)[Man(a1-2)Man(a1-3)]Man(b1-4)GlcNAc(b1-4)GlcNAc
Outline: as §1

[23] = target: Man(a1-3)[Man(a1-6)]Man(b1-4)GlcNAc(b1-4)[Fuc(a1-6)]GlcNAc
Outline: as §1

[24] = target: Neu5Ac(a2-3)Gal(b1-3)GalNAc(b1-4)Gal(b1-4)Glc
Outline: as §1

B1: Endo180d1-D4 (Homo sapiens), Q9UBG0 (protein)
chain: MGPGRPAPAPWPRHLLRCVLLLGCLHLGRPGAPGDAALPEPNVFLIFSHGLQGCLEAQGGQVRVTPACNTSLPAQRWKWVSRNRLFNLGTMQCLGTGWPGTNTTASLGMYECDREALNLRWHCRTLGDQLSLLLGARTSNISKPGTLERGDQTRSGQWRIYGSEEDLCALPYHEVYTIQGNSHGKPCTIPFKYDNQWFHGCTSTGREDGHLWCATTQDYGKDERWGFCPIKSNDCETFWDKDQLTDSCYQFNFQSTLSWREAWASCEQQGADLLSITEIHEQTYINGLLTGYSSTLWIGLNDLDTSGGWQWSDNSPLKYLNWESDQPDNPSEENCGVIRTESSGGWQNRDCSIALPYVCKKKPNATAEPTPPDRWANVKVECEPSWQPFQGHCYRLQAEKRSWQESKKACLRGGGDLVSIHSMAELEFITKQIKQEVEELWIGLNDLKLQMNFEWSDGSLVSFTHWHPFEPNNFRDSLEDCVTIWGPEGRWNDSPCNQSLPSICKKAGQLSQGAAEEDHGCRKGWTWHSPSCYWLGEDQVTYSEARRLCTDHGSQLVTITNRFEQAFVSSLIYNWEGEYFWTALQDLNSTGSFFWLSGDEVMYTHWNRDQPGYSRGGCVALATGSAMGLWEVKNCTSFRARYICRQSLGTPVTPELPGPDPTPSLTGSCPQGWASDTKLRYCYKVFSSERLQDKKSWVQAQGACQELGAQLLSLASYEEEHFVANMLNKIFGESEPEIHEQHWFWIGLNRRDPRGGQSWRWSDGVGFSYHNFDRSRHDDDDIRGCAVLDLASLQWVAMQCDTQLDWICKIPRGTDVREPDDSPQGRREWLRFQEAEYKFFEHHSTWAQAQRICTWFQAELTSVHSQAELDFLSHNLQKFSRAQEQHWWIGLHTSESDGRFRWTDGSIINFISWAPGKPRPVGKDKKCVYMTASREDWGDQRCLTALPYICKRSNVTKETQPPDLPTTALGGCPSDWIQFLNKCFQVQGQEPQSRVKWSEAQFSCEQQEAQLVTITNPLEQAFITASLPNVTFDLWIGLHASQRDFQWVEQEPLMYANWAPGEPSGPSPAPSGNKPTSCAVVLHSPSAHFTGRWDDRSCTEETHGFICQKGTDPSLSPSPAALPPAPGTELSYLNGTFRLLQKPLRWHDALLLCESHNASLAYVPDPYTQAFLTQAARGLRTPLWIGLAGEEGSRRYSWVSEEPLNYVGWQDGEPQQPGGCTYVDVDGAWRTTSCDTKLQGAVCGVSSGPPPPRRISYHGSCPQGLADSAWIPFREHCYSFHMELLLGHKEARQRCQRAGGAVLSILDEMENVFVWEHLQSYEGQSRGAWLGMNFNPKGGTLVWQDNTAVNYSNWGPPGLGPSMLSHNSCYWIQSNSGLWRPGACTNITMGVVCKLPRAEQSSFSPSALPENPAALVVVLMAVLLLLALLTAALILYRRRQSIERGAFEGARYSRSSSSPTEATEKNILVSDMEMNEQQE
- glycan array binding signal (z-score) [1]: 4.92
- glycan array binding signal (z-score) [2]: 2.16
- glycan array binding signal (z-score) [3]: 1.23
- glycan array binding signal (z-score) [4]: 0.628
- glycan array binding signal (z-score) [5]: -0.162
- glycan array binding signal (z-score) [6]: 0.423
- glycan array binding signal (z-score) [7]: 4.86
- glycan array binding signal (z-score) [8]: -0.373
- glycan array binding signal (z-score) [9]: 0.29
- glycan array binding signal (z-score) [10]: 0.096
- glycan array binding signal (z-score) (Gal(a1-4)GlcNAc): -0.552
- glycan array binding signal (z-score) (Gal(a1-6)Glc): 0.11
- glycan array binding signal (z-score) [11]: 3.87
- glycan array binding signal (z-score) [12]: -1.03
- glycan array binding signal (z-score) [13]: 0.463
- glycan array binding signal (z-score) [14]: 0.375
- glycan array binding signal (z-score) [15]: -1.39
- glycan array binding signal (z-score) [16]: 0.973
- glycan array binding signal (z-score) (Gal3S6S(b1-4)GlcNAc6S): 4.83
- glycan array binding signal (z-score) (Gal6S(b1-4)GlcNAc6S): 2.48
- glycan array binding signal (z-score) [17]: -0.306
- glycan array binding signal (z-score) (GalNAc(b1-6)GalNAc): -0.31
- glycan array binding signal (z-score) (GalNAc4S6S(b1-4)GlcNAc): 3.2
- glycan array binding signal (z-score) [18]: 5.6
- glycan array binding signal (z-score) [19]: 4.5
- glycan array binding signal (z-score) [20]: -0.76
- glycan array binding signal (z-score) [21]: -1.12
- glycan array binding signal (z-score) [22]: -0.036
- glycan array binding signal (z-score) [23]: 0.638
- glycan array binding signal (z-score) [24]: -3.76
